Experiment [1] can be described thus: rapamycin-like changes in RPL19A-GFP expression – cell-based, S. cerevisiae, multiplex flow cytometry, primary screen (AID 1862; in the data active means percent of DMSO control GFP below about 86%;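 further: lower values mimic rapamycin by blocking the RPL19A rise seen in DMSO cells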). The settings on record: S. cerevisiae RPL19A-GFP strain, flow cytometry fluorescence, 3 h; at 10 µM; stronger effect = lower value. Background: A flow cytometer gives signals particle by particle.
Experiment [2] can be described thus: TOR pathway GLN3 branch reporter MEP2-GFP changes – S. cerevisiae, multiplex flow cytometry, primary screen (AID 1867;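 active means GFP response, as percent of the DMSO control, above the screen-wide mean plus 3 SD, about 139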;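 further: median GFP channel fluorescence of barcode-gated MEP2-GFP cells measured by flow cytometry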). The following applies: S. cerevisiae MEP2-GFP strain, 3 h, at 10 µM, stronger effect = higher value, 100% means same as DMSO wells.
Experiment [3] is described as follows: TOR pathway RTG branch CIT2 reporter changes – S. cerevisiae, GFP fusion, multiplex flow cytometry, primary screen (AID 1870;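 active means percent response above a set limit, the screen-wide mean plus 3 SD, cut at about 130% in these data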;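 further: barcoded CIT2-GFP strain pooled with four other GFP strains with rapamycin as positive control; median GFP fluorescence per well over plate mean of DMSO wells so 100% = DMSO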). The following applies: S. cerevisiae CIT2-GFP expression, 3 h, at 10 µM, stronger effect = higher value.
Experiment [4] in a line: TOR pathway LAP4-GFP level changes – S. cerevisiae, multiplex flow cytometry, primary screen (AID 1873;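 active means GFP signal, as percent of the solvent control, above the screen mean plus 3 SD, about 149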). The settings on record: S. cerevisiae LAP4-GFP expression, 3 h, at 10 µM, stronger effect = higher value.
Experiment [5] can be described thus: yeast AGP1-GFP level changes, GLN3 branch – cell-based, multiplex flow cytometry, S. cerevisiae, primary screen (AID 1887;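 active means GFP signal above the screen-wide mean plus 3 SD, that is over about 124.5% of the solvent control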;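 further: AGP1-GFP fusion strain of S. cerevisiae within a five-strain barcoded multiplex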). The settings on record: 3 h, at 10 µM, stronger effect = higher value.
The nature of experiment [6]: reduced mouse 2C T cell binding to pMHC/ICAM-1 vesicles – MLPCN validation set, flow cytometry, LFA-1/ICAM-1 modulator project, pilot screen (AID 2523;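 active means response below a set limit, under 55% cells CD8-positive and vesicle-bound, and CD8 cells' 90th-percentile brightness under 279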;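 on vesicle binding response: mean PE anti-B7-1 fluorescence of CD8+ cells relative to row control; 100% = QL9-loaded vesicles with DMSO vehicle in the same plate row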). The following applies: 2C mouse CD8+ T cells, at 7 µM, stronger effect = lower value; double positive events: measured here: CD8+/vesicle+ event percentage.
Experiment [7] concerns the target Integrin beta-1 (Homo sapiens) + Integrin alpha-4 (Homo sapiens) (UniProt P13612+P05556). The experiment in a line: alpha4beta1 integrin LIBS antibody binding reduction – U937 cells, HUTS-21 mAb, flow cytometry, validation set, VLA-4 allosteric modulator project, pilot screen (AID 2674).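 Further: antibody binding induced by the VLA-4 ligand LDV present at three times its Kd; 0% = LDV ligand with antibody and no compound and 100% = antibody without LDV.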 The following applies: HUTS-21 LIBS mAb binding, at 6.7 µM, stronger effect = higher value, binding induced by LDV ligand.

Experiment [8] is described as follows: calorie-restriction mimetic ROS inhibitors, yeast – validation compound set, pilot screen (AID 2706;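 active means superoxide response below 65% of plate, a cut near 3 SD across the whole screen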;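 further: yeast exposed to compound for one week at 30 degrees C before staining; 100% = mean of all compound wells on the same plate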). The following applies: S. cerevisiae aging, superoxide DHE fluorescence; at 10 µM, stronger effect = lower value.
In experiment [9] the target is Beta-adrenergic receptor kinase 1 (Homo sapiens) (UniProt P25098). The experiment in a line: GRK2 binders displacing RNA aptamer, biochemical, validation, human GRK2, bead flow cytometry (AID 488806;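 active means aptamer binding inhibition above 30%, about 3 SD of noise from non-fluorescent compounds; inactive means inhibition at or below 30%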). The settings on record: bead-bound GRK2, FAM-aptamer displacement, at 10 µM, stronger effect = higher value.
Sequence of Beta-adrenergic receptor kinase 1 (Homo sapiens) (P25098 whole entry, looked up): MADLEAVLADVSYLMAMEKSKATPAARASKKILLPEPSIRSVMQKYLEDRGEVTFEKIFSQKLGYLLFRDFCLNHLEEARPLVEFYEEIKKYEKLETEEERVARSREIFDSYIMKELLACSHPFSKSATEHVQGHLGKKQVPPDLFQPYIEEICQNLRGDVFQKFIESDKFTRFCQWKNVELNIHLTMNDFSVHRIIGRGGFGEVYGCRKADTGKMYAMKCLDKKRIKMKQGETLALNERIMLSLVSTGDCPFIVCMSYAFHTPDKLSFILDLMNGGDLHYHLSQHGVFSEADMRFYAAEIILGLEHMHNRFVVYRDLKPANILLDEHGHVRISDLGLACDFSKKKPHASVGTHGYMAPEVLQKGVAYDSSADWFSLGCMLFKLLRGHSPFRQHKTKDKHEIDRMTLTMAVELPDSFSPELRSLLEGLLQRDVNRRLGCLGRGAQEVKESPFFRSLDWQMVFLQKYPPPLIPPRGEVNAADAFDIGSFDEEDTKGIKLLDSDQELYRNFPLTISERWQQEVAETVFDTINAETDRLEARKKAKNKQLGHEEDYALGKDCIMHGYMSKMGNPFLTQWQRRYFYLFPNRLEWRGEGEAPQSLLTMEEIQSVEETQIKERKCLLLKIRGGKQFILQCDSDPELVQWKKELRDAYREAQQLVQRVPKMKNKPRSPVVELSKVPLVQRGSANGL
For experiment [10], the target named is AP-2 complex subunit beta (Homo sapiens) (UniProt P63010). Put plainly: beta-arrestin/AP2 interaction blockers – biochemical, validation set, GST-AP2 beads, flow cytometry, pilot screen (AID 504541;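 active means inhibition above 54%, about 3 SD of non-fluorescent compounds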;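 further: AP2 carries R879A mutation and is captured from E. coli lysate; bead-bound FITC arrestin peptide fluorescence measuring arrestin peptide binding to AP2; 0% = DMSO wells and 100% = excess unlabeled arrestin peptide control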). The settings on record: FITC arrestin peptide, at 10 µM, stronger effect = higher value, AP2 beta2 appendage fragment, R879A mutant.
Sequence of AP-2 complex subunit beta (Homo sapiens) (P63010 whole entry, looked up, the tested form may be a part, one chain of several): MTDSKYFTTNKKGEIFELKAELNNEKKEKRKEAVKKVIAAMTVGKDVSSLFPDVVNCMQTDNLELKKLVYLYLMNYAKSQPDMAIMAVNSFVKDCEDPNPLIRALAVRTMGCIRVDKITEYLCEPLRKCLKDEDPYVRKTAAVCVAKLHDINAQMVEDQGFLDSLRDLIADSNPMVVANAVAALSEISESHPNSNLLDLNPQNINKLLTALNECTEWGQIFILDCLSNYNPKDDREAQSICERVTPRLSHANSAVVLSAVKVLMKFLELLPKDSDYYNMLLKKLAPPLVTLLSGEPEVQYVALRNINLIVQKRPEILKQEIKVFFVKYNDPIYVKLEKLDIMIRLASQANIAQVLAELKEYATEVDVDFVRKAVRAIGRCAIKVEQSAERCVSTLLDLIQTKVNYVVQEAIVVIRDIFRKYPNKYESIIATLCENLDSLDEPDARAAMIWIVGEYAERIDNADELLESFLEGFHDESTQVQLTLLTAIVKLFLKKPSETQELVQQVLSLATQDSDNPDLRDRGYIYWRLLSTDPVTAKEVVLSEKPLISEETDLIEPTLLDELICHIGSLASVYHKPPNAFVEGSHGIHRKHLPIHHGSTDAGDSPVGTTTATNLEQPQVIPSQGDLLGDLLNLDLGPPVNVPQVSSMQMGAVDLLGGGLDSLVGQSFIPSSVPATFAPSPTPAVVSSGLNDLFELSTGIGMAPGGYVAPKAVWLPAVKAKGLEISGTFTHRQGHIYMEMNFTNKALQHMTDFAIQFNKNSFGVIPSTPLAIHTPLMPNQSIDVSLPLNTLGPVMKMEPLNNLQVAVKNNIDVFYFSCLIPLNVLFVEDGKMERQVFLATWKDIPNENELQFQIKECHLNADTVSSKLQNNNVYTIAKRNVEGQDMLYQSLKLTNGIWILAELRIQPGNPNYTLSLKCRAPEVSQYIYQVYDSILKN
The nature of experiment [11]: cytosolic pH regulators acting via V-ATPase – S. cerevisiae, pHLuorin, HTS validation (AID 504600; in the data active means response above about 15%;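 further: plate controls were DMSO for no effect and reference compound for full effect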). The following applies: V-ATPase proton transport, at 10 µM, stronger effect = higher value.
Experiment [12] concerns anti-desmoglein-3 scFv antibody binding to human DSG3. The experiment in a line: blockers of pathogenic pemphigus antibody–desmoglein-3 binding – biochemical, validation compound set, bead-based, flow cytometry, pilot screen (AID 588368;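 active means binding below the plate cutoff, the plate median minus 3 SD, with a reading above zero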;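 further: signal is the median channel fluorescence of bead-bound GFP antibody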). The following applies: Protein G beads, DSG3-Fc, scFv-GFP binding, at 10 µM, stronger effect = lower value.
Experiment [13] can be described thus: Nile Red efflux blockade in pump-expressing yeast – validation compound set, multiplex, phenotypic, pilot screen (AID 588506;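 active means efflux inhibition above 0.42, the validation set average plus 4 SD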;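 further: Nile Red retained in cells so higher fluorescence means more efflux inhibition; 0 = negative control wells and 1 = enniatin B 25 µM full block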). The following applies: S. cerevisiae pump-expressing triplex, Nile Red efflux flow cytometry; at 10 µM; stronger effect = higher value; the pumps come from Candida albicans.
In experiment [14] the target is ATP-binding cassette sub-family B member 6 (Homo sapiens) (UniProt Q9NP58). The experiment in a line: blockers of ABCB6-driven porphyrin uptake – K562-ABCB6 cells, flow cytometry, validation set, pilot screen (AID 588550;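 active means inhibition above the screen-wide mean plus 3 SD, about 51%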;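 further: 0% = DMSO wells and 100% = benzethonium chloride 70 µM positive control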). The following applies: K562-ABCB6 porphyrin accumulation, 1 h, at 10 µM, stronger effect = higher value.
Sequence of ATP-binding cassette sub-family B member 6 (Homo sapiens) (Q9NP58 whole entry, looked up): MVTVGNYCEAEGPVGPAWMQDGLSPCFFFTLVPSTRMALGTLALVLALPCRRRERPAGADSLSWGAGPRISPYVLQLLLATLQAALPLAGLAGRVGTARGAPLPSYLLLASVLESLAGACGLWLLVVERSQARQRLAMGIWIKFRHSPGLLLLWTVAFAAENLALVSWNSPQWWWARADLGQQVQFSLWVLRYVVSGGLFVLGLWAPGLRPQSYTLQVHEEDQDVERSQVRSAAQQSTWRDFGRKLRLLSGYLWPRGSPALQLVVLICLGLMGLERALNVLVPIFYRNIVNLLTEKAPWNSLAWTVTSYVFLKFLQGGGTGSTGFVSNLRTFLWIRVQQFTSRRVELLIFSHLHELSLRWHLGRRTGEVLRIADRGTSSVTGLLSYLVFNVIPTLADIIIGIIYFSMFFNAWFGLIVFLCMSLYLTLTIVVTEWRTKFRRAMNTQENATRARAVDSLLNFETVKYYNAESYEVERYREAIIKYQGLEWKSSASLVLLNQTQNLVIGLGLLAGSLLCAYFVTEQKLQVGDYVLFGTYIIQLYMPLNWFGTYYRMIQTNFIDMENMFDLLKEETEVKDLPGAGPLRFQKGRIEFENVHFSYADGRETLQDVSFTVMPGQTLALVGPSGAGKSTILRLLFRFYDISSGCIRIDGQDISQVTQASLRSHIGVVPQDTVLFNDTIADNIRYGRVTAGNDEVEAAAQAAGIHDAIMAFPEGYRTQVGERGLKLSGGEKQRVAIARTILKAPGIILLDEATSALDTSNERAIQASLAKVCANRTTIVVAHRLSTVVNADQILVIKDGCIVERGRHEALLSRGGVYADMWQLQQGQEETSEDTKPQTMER
A short description of experiment [15]: AML differentiation inducers, ER-HoxA9 marrow cells – cell-based, GFP/MAC1 double positive, flow cytometry, validation set, primary screen (AID 588685;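 active means differentiation response of at least 50%, scaled between solvent and reference control, from cells with both markers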;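 further: compound exposure lasts four days before antibody staining and flow analysis; 0% = DMSO wells and 100% = 5 µM fulvestrant positive control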). The settings on record: stronger effect = higher value, normalized: vehicle 0, fulvestrant 100.
Experiment [16] has as its target Beta-2 adrenergic receptor (Homo sapiens) (UniProt P07550). The experiment in a line: agonist-induced loss of surface beta2AR – cell-based, FAP fluorogen, flow cytometry, validation set, pilot screen (AID 504459;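 active means percent response above 42, roughly 3 SD of non-fluorescent test compounds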;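 further: agonist-driven loss of surface beta2AR via internalization measured by FAP dye flow cytometry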). The settings on record: Am2.2-beta2AR cells, at 10 µM, stronger effect = higher value.

By inhibition is commonly meant the change of the read-out against control, counted positive when it falls.

Records with an inconclusive call do not appear. The source made the active and inactive calls.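 How the source made its calls, unless noted: active means inhibition above 50%, about 3 SD of the validation set; inactive means the rest.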

Sequence of Beta-2 adrenergic receptor (Homo sapiens) (P07550 whole entry, looked up): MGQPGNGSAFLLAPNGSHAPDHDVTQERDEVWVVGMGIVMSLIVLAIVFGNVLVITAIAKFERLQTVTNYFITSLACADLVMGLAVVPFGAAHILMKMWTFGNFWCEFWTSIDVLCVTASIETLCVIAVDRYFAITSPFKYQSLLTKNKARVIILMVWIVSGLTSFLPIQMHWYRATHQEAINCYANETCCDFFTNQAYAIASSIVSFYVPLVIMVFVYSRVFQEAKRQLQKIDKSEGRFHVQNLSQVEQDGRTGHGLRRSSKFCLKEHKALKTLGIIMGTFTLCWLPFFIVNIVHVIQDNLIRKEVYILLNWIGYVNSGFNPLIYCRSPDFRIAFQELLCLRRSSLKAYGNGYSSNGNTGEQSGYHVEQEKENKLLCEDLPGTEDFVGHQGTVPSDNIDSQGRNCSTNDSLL
Sequence of Integrin beta-1 (Homo sapiens) + Integrin alpha-4 (Homo sapiens) (P05556 whole entry, looked up): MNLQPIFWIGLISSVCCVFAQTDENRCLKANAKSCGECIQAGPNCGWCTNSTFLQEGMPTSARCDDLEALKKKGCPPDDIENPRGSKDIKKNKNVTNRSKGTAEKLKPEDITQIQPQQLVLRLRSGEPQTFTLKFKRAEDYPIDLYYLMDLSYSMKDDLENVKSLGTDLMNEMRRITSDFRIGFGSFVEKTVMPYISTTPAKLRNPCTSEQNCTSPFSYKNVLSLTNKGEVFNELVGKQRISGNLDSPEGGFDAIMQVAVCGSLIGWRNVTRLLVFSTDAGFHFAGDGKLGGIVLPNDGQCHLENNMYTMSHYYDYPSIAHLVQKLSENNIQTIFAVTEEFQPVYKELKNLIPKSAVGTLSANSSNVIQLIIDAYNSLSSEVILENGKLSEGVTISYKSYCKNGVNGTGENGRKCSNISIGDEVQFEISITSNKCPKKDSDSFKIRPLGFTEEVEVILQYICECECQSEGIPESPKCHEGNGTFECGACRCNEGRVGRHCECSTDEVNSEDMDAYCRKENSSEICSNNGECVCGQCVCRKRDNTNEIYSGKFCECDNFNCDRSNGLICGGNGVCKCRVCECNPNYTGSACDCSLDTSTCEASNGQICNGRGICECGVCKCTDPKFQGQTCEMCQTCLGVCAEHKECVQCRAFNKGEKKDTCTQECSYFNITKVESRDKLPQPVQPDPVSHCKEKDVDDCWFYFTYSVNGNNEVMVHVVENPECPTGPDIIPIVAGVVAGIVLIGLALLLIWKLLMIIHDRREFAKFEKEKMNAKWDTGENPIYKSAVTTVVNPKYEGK
Sequence of Integrin beta-1 (Homo sapiens) + Integrin alpha-4 (Homo sapiens) (P13612 whole entry, looked up): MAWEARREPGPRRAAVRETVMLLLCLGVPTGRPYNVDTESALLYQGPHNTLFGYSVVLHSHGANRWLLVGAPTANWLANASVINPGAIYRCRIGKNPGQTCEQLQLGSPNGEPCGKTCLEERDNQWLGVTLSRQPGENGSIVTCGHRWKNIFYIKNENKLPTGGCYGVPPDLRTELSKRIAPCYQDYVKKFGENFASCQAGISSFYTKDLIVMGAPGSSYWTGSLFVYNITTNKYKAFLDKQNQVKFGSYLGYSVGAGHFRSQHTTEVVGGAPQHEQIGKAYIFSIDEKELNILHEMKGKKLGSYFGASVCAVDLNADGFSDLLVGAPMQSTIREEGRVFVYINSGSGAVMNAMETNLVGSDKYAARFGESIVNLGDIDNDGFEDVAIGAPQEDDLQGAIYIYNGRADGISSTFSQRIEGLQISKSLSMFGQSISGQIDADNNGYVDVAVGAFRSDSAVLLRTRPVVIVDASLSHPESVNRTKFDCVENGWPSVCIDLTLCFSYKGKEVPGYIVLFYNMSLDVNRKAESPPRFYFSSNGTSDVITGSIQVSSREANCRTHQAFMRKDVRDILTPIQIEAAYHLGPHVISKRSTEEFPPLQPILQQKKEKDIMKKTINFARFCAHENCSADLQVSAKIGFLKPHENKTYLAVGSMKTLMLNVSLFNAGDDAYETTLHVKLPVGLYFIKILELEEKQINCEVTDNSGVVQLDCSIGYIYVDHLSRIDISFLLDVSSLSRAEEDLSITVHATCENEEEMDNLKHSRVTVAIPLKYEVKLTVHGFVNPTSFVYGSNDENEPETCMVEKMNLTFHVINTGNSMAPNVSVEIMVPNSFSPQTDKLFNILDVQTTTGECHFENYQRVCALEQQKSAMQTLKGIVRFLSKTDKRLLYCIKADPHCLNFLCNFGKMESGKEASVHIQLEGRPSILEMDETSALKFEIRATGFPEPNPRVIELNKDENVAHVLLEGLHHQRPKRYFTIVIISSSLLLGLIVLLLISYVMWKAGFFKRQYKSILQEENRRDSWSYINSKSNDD

As to `CN(C)C(=O)C12CCC(C)(c3nc4ccccc4nc31)C2(C)C` (stereo not given), in [1], the percent of DMSO control GFP was 104% (inactive). The GFP response vs DMSO in [2] is 101% (inactive); in [4] it was 99.4% (inactive). Besides, in experiment [3], the percent response of DMSO control was 106% (inactive). Further, the GFP response, % of DMSO in experiment [5] is 99.3% (inactive). Further, the double positive events in experiment [6] was determined as 62.9%. In addition, the vesicle binding response in experiment [6] is 190% (inactive). For the same molecule, the inhibition was 0.69% (inactive) in experiment [7], 9.98% (inactive) in [10] and 5% (inactive) in [14]. Also, in experiment [8], the superoxide response (% of plate) was 95.4% (inactive). Also, the aptamer binding inhibition in [9] is -1% (inactive). Moreover, the response in experiment [11] was 1.66% (inactive). The binding (% of control) in experiment [12] was 103% (inactive). Moreover, the efflux inhibition (fraction of control) in [13] was -0.09 (inactive). Further, the differentiation response in experiment [15] is 1.41% (inactive).

As to `O=C(CCCN1CCC(O)(c2ccc(Cl)cc2)CC1)c1ccc(F)cc1`, in experiment [1], the percent of DMSO control GFP was 101% (inactive). In addition, the GFP response vs DMSO in [2] was 99.3% (inactive); in [4], 86.8% (inactive). Besides, the percent response of DMSO control in experiment [3] is 91.9% (inactive). Further, in experiment [5], the GFP response, % of DMSO was 93.7% (inactive). The same molecule returned a double positive events in experiment [6] of 62.6%. Also, in experiment [6], the vesicle binding response was 48.6% (inactive). Besides, the inhibition in experiment [7] is 9.92% (inactive); in experiment [10], 13.3% (inactive); in experiment [14] it was 21% (inactive). For the same molecule, in experiment [9], the aptamer binding inhibition was -3% (inactive). Moreover, the response was -2.5% (inactive) in experiment [16] and -1.24% (inactive) in experiment [11]. Moreover, in experiment [12], the binding (% of control) is 105% (inactive). For the same molecule, the efflux inhibition (fraction of control) in [13] was 0.27 (inactive). Also, the differentiation response in experiment [15] is 15.9% (inactive).

For `Cn1cnc2c1c(=O)n(CC(O)CO)c(=O)n2C` (stereo not given), the percent of DMSO control GFP in experiment [1] was 102% (inactive). In addition, the results for the GFP response vs DMSO in experiment [2] and in [4] were 96.2% (inactive) and 98.6% (inactive), respectively. In addition, the percent response of DMSO control in experiment [3] was 98.9% (inactive). The GFP response, % of DMSO in [5] was 96.7% (inactive). In addition, in experiment [6], the double positive events worked out at 62.7%. Also, the vesicle binding response in experiment [6] was 59.9% (inactive). Moreover, the results for the inhibition in experiment [7], in experiment [10] and in [14] were 11% (inactive), -6.49% (inactive) and 9% (inactive), respectively. Also, the aptamer binding inhibition in experiment [9] is -1% (inactive). In addition, the values for the response in [16] and in experiment [11] were -2.93% (inactive) and -0.43% (inactive), respectively. Besides, the binding (% of control) in experiment [12] was 102% (inactive). The efflux inhibition (fraction of control) in [13] is -0.04 (inactive). In addition, the differentiation response in experiment [15] is 43.2% (inactive).

Regarding `C[C@H](CS)C(=O)N1CCC[C@H]1C(=O)O`, in experiment [1], the percent of DMSO control GFP was 106% (inactive). Moreover, the GFP response vs DMSO in experiment [2] was 98.9% (inactive); in experiment [4], 96.4% (inactive). Also, the percent response of DMSO control in experiment [3] is 109% (inactive). In addition, the GFP response, % of DMSO in [5] was 102% (inactive). The molecule further returned a double positive events in experiment [6] of 58.6%. In addition, the vesicle binding response in [6] is 186% (inactive). Also, the inhibition in experiment [7] was -2.11% (inactive); in [10] it was -2.44% (inactive); in [14], 8% (inactive). Also, in experiment [8], the superoxide response (% of plate) was 97.4% (inactive). Further, the aptamer binding inhibition in experiment [9] is 0% (inactive). Besides, the response in [11] is -1.86% (inactive). The binding (% of control) in experiment [12] was 96.7% (inactive). Besides, the efflux inhibition (fraction of control) in experiment [13] was -0.16 (inactive). Besides, the differentiation response in experiment [15] was -29.3% (inactive).

Take `CC/C(=C1/C(=O)CC(C)(C)C(C(=O)OC)C1=O)N1CCCC1` (stereo not given): in [1], the percent of DMSO control GFP is 103% (inactive). Besides, the GFP response vs DMSO in experiment [2] is 96.2% (inactive); in experiment [4], 83.5% (inactive). In addition, in experiment [3], the percent response of DMSO control was 83.8% (inactive). The GFP response, % of DMSO in experiment [5] is 88.9% (inactive). The molecule further yielded a double positive events in experiment [6] of 63%. Also, the vesicle binding response in experiment [6] is 174% (inactive). Moreover, the results for the inhibition in experiment [7], in experiment [10] and in experiment [14] were 6.81% (inactive), -0.06% (inactive) and 11% (inactive), respectively. In experiment [9], the aptamer binding inhibition is 3% (inactive). Besides, the response is -0.83% (inactive) in experiment [16] and 3.5% (inactive) in [11]. Besides, the binding (% of control) in experiment [12] was 96.6% (inactive). Also, the efflux inhibition (fraction of control) in experiment [13] is 0.99 (active). For the same molecule, the differentiation response in experiment [15] is 34.5% (inactive).
